Hits are enriched below; roughly 7.3% of the tested compounds scored in any of these assays.
FLuc modulator – qHTS profiling assay for firefly luciferase inhibitor/activator using purifed enzyme and Km concentrations of substrates (counterscreen for miR-21 project); purified FLuc, Km substrates, luminescence inhibition; AID 588342, 2011; 360,000 compounds, 6.9% hits; Potency, µM (series often up to 57.5 µM), most hits filed as inhibitors; Luciferin 4-monooxygenase (Photinus pyralis), P08659; further: nearly all actives have a fitted effect of over 55% in size
Target sequence (P08659 whole entry, looked up): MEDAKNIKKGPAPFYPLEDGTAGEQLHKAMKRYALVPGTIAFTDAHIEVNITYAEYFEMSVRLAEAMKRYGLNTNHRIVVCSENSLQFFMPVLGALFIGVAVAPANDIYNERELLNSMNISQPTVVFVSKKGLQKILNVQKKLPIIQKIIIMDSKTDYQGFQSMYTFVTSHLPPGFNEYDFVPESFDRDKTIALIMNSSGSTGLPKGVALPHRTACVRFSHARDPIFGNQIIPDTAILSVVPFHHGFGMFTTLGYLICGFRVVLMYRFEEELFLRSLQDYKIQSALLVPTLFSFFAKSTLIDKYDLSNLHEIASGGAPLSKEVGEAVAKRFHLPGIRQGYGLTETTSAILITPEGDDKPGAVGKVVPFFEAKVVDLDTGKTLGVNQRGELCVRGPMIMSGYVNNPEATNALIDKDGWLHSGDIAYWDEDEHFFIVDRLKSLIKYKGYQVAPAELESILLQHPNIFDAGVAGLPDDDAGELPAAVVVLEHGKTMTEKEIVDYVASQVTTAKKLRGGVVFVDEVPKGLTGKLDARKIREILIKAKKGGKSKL
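Purified P. pyralis luciferase, 10 nM final, with Km-level 10 uM D-luciferin and 10 uM ATP in 50 mM Tris acetate pH 7.5, 10 mM Mg acetate, 0.01% Tween-20, 0.05% BSA; 6-point qHTS titration about 60 µM downward; luminescence read.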
p53 reactivation – qHTS assay for re-activators of p53 using a Luc reporter | H1299 p53-A138V BP100-luciferase reporter, luminescence, 24 h | Potency, µM (titrated, usually from 92.2 µM), hits mostly activators | 320,000 compounds, 0.063% hits | AID 504706, 2011; further: nearly all actives have a fitted effect of over 45% in size
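H1299 (p53-null), stable ts p53-A138V + BP100-Luc; 1000 cells/well, Opti-MEM/10% FBS; cpd 4 pt, 1:5; 24 h, 37 deg C, 5% CO2; detection reagent 10 min RT; luminescence.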
SMN2 splice enh – qHTS Assay for Enhancers of SMN2 Splice Variant Expression | HEK293 SMN2-luciferase splicing reporter, luminescence, 30-36 h | Potency, µM (top dose mostly 46.1 µM), usual class: activators | 210,000 compounds, 2.8% hits; further: nearly all actives have a fitted effect of over 55% in size
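HEK293 cells carry an SMN2 […]–luciferase reporter in which exon 7 inclusion puts luciferase in frame. Cells were plated 10-12 h before compound addition, then incubated 30-36 h at 37C. ONE-Glo luminescence was read; sodium butyrate at 4.5 mM final served as control.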
Rab9 promoter act – qHTS Assay for Rab9 Promoter Activators; Huh7 Rab9 promoter-luciferase reporter, luminescence, 24 h; Potency, µM (doses to about 9.22 µM), usual class: activators; 320,000 compounds, 2.8% hits; AID 485297, 2010; further: nearly all actives have a fitted effect of over 60% in size
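Cell-based reporter: Huh7 stable for Rab9 promoter-driven luciferase, plated in reduced-serum medium with 10% FBS at 1500 cells/well, compound-treated 24 h at 37 °C, luminescence read after 10 min reagent.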
ELG1 genotoxic – qHTS screen for small molecules that induce genotoxicity in human embryonic kidney (HEK293T) cells expressing luciferase-tagged ELG1. HEK293T ELG1-luciferase reporter, luminescence, 16 h. Potency, µM (highest dose often 46 µM), most hits filed as activators. 330,000 compounds, 1.3% hits. AID 504466, 2011; further: nearly all actives have a fitted effect of over 60% in size
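HEK293T cells expressing luciferase-tagged ELG1 were exposed to compound or DMSO vehicle for 16 hr at 37 °C and 5% CO2. Luciferase activity was then measured with ONE-Glo after 30 min at room temperature.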
NPC1 promoter act – qHTS Assay for NPC1 Promoter Activators | Huh7 NPC1 promoter luciferase reporter, 24 h | Potency, µM (doses to about 9.22 µM), actives largely listed as activators | 320,000 compounds, 2.4% hits | AID 485313, 2010; further: nearly all actives have a fitted effect of over 60% in size
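Luminescence from an NPC1 promoter-driven luciferase reporter in stably transfected Huh7 cells was measured after 24 h compound treatment at 37 °C, followed by 10 min ambient incubation with luciferase detection reagent.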
Of the large screens only hits and unclear results are named; the others gave an inactive call. The call rests on the fitted dose curve; in most records, active means well fitted curve in the direction sought with a large enough effect; inconclusive means small, poorly fitted or top-dose-only effect, or another doubt; inactive means no such curve, though single readings can be large; an effect the other way counts as inactive or inconclusive.

O=C(CCS(=O)(=O)c1ccccc1)N1CCN(c2ccccc2F)CC1	FLuc modulator 10.7µM, Rab9 promoter act 1.26µM, ELG1 genotoxic 8.2µM, NPC1 promoter act 1.78µM (no result: SMN2 splice enh)
O=C1c2[nH]nc(-c3ccccc3O)c2C(c2ccc(Cl)cc2)N1CCc1ccccc1 (stereo unspecified)	none (no result: p53 reactivation, Rab9 promoter act, ELG1 genotoxic, NPC1 promoter act)
O=C(CNc1ccccc1Cl)c1ccc(Br)cc1	FLuc modulator 16.9µM (no result: p53 reactivation, SMN2 splice enh)
CCOC(=O)N1CCN(c2ccc(C(=O)c3ccccc3)cc2F)CC1	FLuc modulator 21µM, NPC1 promoter act inconclusive
Cc1cccnc1NC(=O)COc1ccc2c(c1)CCC2	FLuc modulator 17µM, Rab9 promoter act inconclusive, ELG1 genotoxic 9.2µM, NPC1 promoter act inconclusive (no result: SMN2 splice enh)
O=C(Nc1ccon1)c1cc(-c2ccccc2)nc2ccccc12	none
COc1ccc2c(c1)CCC/C2=N\Nc1nc(C(=O)NN)cs1	FLuc modulator 1.35µM (no result: SMN2 splice enh)
CCOc1ccc(CC(=O)Nc2c(C(=O)c3ccccc3)oc3ccc(OC)cc23)cc1OCC	none (no result: p53 reactivation, Rab9 promoter act, ELG1 genotoxic, NPC1 promoter act)
COc1ccc(-c2cc(=Nc3ccc(C)cc3)c3ccccc3o2)cc1	none
CCC(=O)N1CCN(CCN=CC2=C(O)CC(c3ccc(OC)cc3)CC2=O)CC1 (stereo unspecified)	none
O=C(CS(=O)(=O)c1ccccc1)Nc1ncc([N+](=O)[O-])s1	none (no result: SMN2 splice enh)
O=C(NC1CCCCCCC1)c1ccc2c(c1)OCO2	FLuc modulator 3.01µM, SMN2 splice enh 5.01µM, Rab9 promoter act 0.398µM, ELG1 genotoxic 2.06µM, NPC1 promoter act 0.794µM
CCOC(=O)c1cccc(NC(=O)c2ccc3nc(CCc4ccccc4)oc3c2)c1	none (no result: p53 reactivation, SMN2 splice enh, Rab9 promoter act, ELG1 genotoxic, NPC1 promoter act)
Nc1nc(Nc2ccccc2F)sc1C(=O)c1ccccc1	FLuc modulator 6.01µM, p53 reactivation inconclusive, Rab9 promoter act 0.708µM, ELG1 genotoxic inconclusive, NPC1 promoter act inconclusive (no result: SMN2 splice enh)
O=C(NCCC1=CCCCC1)NC12CC3CC(CC(C3)C1)C2	FLuc modulator 3.38µM, p53 reactivation inconclusive, Rab9 promoter act 0.891µM, ELG1 genotoxic inconclusive, NPC1 promoter act 0.631µM
CC1CC(C)CN(CCCNC(=O)CCNC(=O)Cn2ccc3ccccc3c2=O)C1 (stereo unspecified)	none
c1ccc(C2=NNC(c3ccccn3)=NN2)nc1	FLuc modulator 3.38µM, p53 reactivation inconclusive, Rab9 promoter act 0.708µM, ELG1 genotoxic inconclusive, NPC1 promoter act 3.55µM (no result: SMN2 splice enh)
COC(=O)c1[nH]c2ccc(Br)cc2c1NC(=O)CN1CCCc2ccccc21	none
CS(=O)(=O)N1CCc2cc(S(=O)(=O)NCc3ccccc3Cl)ccc21	none (no result: p53 reactivation, SMN2 splice enh, Rab9 promoter act, ELG1 genotoxic, NPC1 promoter act)
COCCN(C(=O)Cc1cccs1)c1nnc(-c2ccncc2)s1	none
Cc1ccc(Cl)cc1Nc1nc(-c2sc(NC(=O)c3ccco3)nc2C)cs1	none
O=C(C/C=N\OCc1ccc([N+](=O)[O-])cc1)Nc1ccc(Br)cc1	none
COc1ccc2cc(-c3ccon3)ccc2c1	FLuc modulator 3.01µM, Rab9 promoter act inconclusive, ELG1 genotoxic inconclusive, NPC1 promoter act inconclusive (no result: SMN2 splice enh)
Cc1cnc(NC(=O)CC2CCCC2)s1	FLuc modulator inconclusive, SMN2 splice enh 17.8µM, Rab9 promoter act inconclusive, ELG1 genotoxic inconclusive, NPC1 promoter act inconclusive
COc1ccc(N/N=C(\C#N)C(=N)N2CCOCC2)cc1	FLuc modulator inconclusive, ELG1 genotoxic 18µM
COC(=O)c1c(NC(C)=O)sc(C(=O)Nc2ccccc2)c1C	none (no result: SMN2 splice enh)
CC(=O)Nc1cc2nc(C)n(Cc3ccccc3[N+](=O)[O-])c2nc1C	none (no result: SMN2 splice enh)
Cc1ccc2nc(-c3ccncc3)[nH]c2c1	FLuc modulator 8.49µM, Rab9 promoter act inconclusive, ELG1 genotoxic 11.6µM, NPC1 promoter act 2.24µM (no result: SMN2 splice enh)
Cc1ccc(NCCC(=O)c2cccc([N+](=O)[O-])c2)c(C)c1	FLuc modulator 23.9µM, p53 reactivation inconclusive
COc1ccc(-c2c(C#N)c(SCC(=O)Nc3ccccc3C)nc(C)c2C(=O)Nc2ccccc2)cc1OC	none (no result: p53 reactivation, Rab9 promoter act, ELG1 genotoxic, NPC1 promoter act)
O=C(CSc1nncs1)NC(=O)Nc1ccc2c(c1)OCCO2	FLuc modulator 15.1µM, Rab9 promoter act 3.55µM, ELG1 genotoxic inconclusive, NPC1 promoter act inconclusive (no result: SMN2 splice enh)
C=CCSc1nn2c(=O)c3ccccc3nc2s1	FLuc modulator 13µM, SMN2 splice enh inconclusive, Rab9 promoter act 3.2µM, ELG1 genotoxic inconclusive, NPC1 promoter act 2.5µM

Assay outcomes from PubChem.
